# Pf apPOL inh – Pf-apPOL DNA polymerase inhibition; AID 1794808; Recombinant Pf-apPOL, molecular beacon fluorescence, 1.5 h; 0.25% of 210,000 active; inhibition, % at 10 µM
# mHTT CaM bind – mHTT-calmodulin interaction abrogation; P42858; AlphaScreen His-mHTT/GST-CaM binding, luminescence; inhibition, % at 15 µM; 3.6% of 190,000 active; AID 1671202;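 note: 0% = both proteins with DMSO and 100% = one protein alone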
# Target sequence (P42858 whole entry, looked up, stated change not applied): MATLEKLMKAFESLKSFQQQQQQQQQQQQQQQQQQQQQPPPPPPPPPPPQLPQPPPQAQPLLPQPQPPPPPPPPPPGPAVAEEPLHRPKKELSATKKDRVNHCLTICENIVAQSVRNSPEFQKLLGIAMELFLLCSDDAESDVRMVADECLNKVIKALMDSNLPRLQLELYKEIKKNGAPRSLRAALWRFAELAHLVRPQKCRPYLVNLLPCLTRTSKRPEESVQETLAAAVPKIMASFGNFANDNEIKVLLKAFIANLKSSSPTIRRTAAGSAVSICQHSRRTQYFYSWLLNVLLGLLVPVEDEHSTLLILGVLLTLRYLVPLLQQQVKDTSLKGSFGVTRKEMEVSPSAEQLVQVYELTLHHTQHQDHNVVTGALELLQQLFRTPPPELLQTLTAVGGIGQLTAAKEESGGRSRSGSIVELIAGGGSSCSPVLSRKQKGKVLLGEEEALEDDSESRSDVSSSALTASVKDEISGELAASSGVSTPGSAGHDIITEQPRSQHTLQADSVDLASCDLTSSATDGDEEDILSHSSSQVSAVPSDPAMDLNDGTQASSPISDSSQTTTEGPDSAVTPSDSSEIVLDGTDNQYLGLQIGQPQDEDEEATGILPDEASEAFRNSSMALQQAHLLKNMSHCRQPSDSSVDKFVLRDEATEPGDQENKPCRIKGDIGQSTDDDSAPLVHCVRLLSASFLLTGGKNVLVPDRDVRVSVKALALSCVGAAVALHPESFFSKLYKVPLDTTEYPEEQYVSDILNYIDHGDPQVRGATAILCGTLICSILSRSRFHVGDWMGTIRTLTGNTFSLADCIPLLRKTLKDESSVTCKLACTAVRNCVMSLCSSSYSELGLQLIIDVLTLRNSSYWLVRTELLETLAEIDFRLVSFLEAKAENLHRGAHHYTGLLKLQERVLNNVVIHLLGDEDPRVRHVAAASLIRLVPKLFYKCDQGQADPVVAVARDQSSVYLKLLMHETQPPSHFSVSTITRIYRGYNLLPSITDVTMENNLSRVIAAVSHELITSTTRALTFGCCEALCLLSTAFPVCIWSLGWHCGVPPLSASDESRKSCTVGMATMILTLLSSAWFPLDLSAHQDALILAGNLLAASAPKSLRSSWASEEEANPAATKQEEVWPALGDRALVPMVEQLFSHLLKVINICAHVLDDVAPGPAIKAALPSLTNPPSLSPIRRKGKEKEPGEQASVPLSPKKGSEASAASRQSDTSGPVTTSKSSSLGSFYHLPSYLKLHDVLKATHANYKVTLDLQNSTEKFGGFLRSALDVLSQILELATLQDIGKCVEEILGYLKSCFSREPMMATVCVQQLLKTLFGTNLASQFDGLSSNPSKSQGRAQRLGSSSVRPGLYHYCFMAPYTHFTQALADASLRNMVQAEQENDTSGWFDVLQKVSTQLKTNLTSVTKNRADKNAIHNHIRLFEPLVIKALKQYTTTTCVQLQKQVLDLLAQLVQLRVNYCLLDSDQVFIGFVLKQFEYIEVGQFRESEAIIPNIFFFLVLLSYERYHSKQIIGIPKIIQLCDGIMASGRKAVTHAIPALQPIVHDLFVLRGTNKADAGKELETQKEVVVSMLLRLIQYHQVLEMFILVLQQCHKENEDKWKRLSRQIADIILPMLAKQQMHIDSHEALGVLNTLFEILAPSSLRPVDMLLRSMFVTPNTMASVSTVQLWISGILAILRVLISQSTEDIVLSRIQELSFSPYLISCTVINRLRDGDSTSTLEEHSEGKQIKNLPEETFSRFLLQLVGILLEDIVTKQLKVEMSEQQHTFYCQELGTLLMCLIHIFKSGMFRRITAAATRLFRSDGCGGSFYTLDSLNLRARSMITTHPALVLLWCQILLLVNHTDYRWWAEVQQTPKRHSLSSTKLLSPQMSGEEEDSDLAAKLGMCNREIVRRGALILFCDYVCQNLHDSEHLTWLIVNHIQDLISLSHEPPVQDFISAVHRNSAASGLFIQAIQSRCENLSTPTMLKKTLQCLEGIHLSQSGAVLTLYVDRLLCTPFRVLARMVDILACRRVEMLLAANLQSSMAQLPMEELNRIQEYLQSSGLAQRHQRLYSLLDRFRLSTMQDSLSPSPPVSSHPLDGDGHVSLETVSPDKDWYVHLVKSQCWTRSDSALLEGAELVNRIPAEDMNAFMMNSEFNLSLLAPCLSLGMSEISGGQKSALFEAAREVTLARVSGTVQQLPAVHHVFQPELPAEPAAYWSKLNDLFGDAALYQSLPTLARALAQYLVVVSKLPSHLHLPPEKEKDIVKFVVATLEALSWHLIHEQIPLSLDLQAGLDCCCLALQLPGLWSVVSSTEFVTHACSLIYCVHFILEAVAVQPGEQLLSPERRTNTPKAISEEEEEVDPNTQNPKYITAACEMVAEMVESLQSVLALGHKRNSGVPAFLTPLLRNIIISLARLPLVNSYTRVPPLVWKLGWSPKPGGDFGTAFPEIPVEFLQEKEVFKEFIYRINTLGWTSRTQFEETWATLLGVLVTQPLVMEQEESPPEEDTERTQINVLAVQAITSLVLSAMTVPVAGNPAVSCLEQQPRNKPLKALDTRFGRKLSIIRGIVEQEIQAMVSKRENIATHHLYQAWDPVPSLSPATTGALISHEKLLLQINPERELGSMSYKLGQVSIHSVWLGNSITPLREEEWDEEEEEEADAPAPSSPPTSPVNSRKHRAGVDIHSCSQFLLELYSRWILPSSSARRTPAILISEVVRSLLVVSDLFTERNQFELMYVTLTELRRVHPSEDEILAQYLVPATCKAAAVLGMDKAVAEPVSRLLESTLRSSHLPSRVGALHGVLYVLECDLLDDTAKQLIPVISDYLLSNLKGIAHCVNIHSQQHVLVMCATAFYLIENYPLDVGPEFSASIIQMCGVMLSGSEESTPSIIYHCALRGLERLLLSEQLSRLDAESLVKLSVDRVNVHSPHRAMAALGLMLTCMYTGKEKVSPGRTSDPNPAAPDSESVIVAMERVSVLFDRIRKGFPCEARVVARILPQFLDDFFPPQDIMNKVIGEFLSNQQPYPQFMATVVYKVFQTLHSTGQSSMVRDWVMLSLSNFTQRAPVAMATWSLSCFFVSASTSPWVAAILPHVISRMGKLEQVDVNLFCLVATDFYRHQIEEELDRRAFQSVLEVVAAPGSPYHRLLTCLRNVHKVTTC
# * marks the source's active call; other numbers are inactive results; i = inactive; . = not tested or not shown; ! = not confirmed by another sample. The full list was thinned out, with hits kept by preference. Cut-off read from the data, not from the text of the source: active = inhibition above about 50%; inactive = the rest.
SMILES,Pf apPOL inh,mHTT CaM bind
CC(=O)Nc1ccc(C(=O)N2CCc3cn(CC(C)C)c4cccc(c34)C2)cc1,-1,72*
O=S(=O)(c1c(F)cccc1F)N(CCc1ccc(F)cc1)C[C@@H](O)COCc1ccccc1,-4,99*
CCOC(=O)c1c(C)nsc1NN=C(C#N)C(=O)c1ccc(Cl)cc1,11,.
Cc1ccc(S(=O)(=O)N(CC(=O)NCc2cccnc2)Cc2ccc(Cl)c(Cl)c2)cc1,-4,54*!
CCCCNC(=O)CCC1N=C2c3ccccc3N=C(SCc3cccc([N+](=O)[O-])c3)N2C1=O (stereo not given),0,0
O=C(/C=C/c1ccc(O)cc1)CC(=O)/C=C/c1ccc(O)cc1,-128,.
N#Cc1c(N)nc(SCC(=O)c2ccc(O)c(O)c2)c(C#N)c1-c1ccc(O)cc1,27,31
CC(=O)Nc1cccc2c(C(=O)NC3CCN(Cc4ccccc4)CC3)ccnc12,8,4
Cc1cccc(NC(=O)CN2CCc3ccccc3C2C(=O)N2CCC(C)CC2)c1C (stereo not given),-4,4
COc1ccc(-n2c(NN)nc3sc4c(c3c2=O)CCCC4)cc1,-5,61*
COc1cc(NC(=O)C2CCCN(C(=O)c3cccc(Cl)c3)C2)cc(OC)c1 (stereo not given),2,36
CCOCCCNC(=O)c1cnn2c(C)c(Cc3c(C)cc(C)cc3C)c(C)nc12,-10,15
Cc1cccc(C(=O)Nc2c3c(nn2-c2cccc(C)c2C)CSC3)c1,-6,6
Cc1ccccc1C(=O)N1CC=C(C(=O)N2CCCC2)CC1,-2,7
CCOc1ccc(-n2nc(C(=O)N(C)c3ccc(Cl)cc3)c3ccccc3c2=O)cc1,6,-7
C[N+](C)(C)CC(O)COc1ccc(C23CC4CC(CC(C4)C2)C3)cc1 (stereo not given),-10,24
Cc1nc2c(C(=O)N3CCCC(C)C3)cnn2c(C)c1Cc1ccc(Cl)cc1 (stereo not given),-4,100*
Cc1sc(NC(=O)CSc2nncn2C)nc1-c1ccccc1,-9,5
O=C(O)c1cc(-c2ccc(-c3c(-c4ccco4)noc3-c3ccccc3)cc2)nc2ccccc12,74*,69*
CCc1ccc(NC(=O)c2cc(S(=O)(=O)N(C)C3CCCCC3)ccc2F)cc1,-2,-20
Cc1occc1C(=O)N1CCN(c2ccccn2)CC1,-10,-4
COc1cccc2ccc(C=C3Oc4cc(O)ccc4C3=O)nc12,62*,17
O=[N+]([O-])c1c(Cl)cc(O)c2c1C1C=CCC1C(C1CC=CCC1)N2 (stereo not given),0,80*
O=C1C=CC(=O)N1c1ccccc1Br,-3,-4
O=C1NC(=O)N(c2cccc(C(F)(F)F)c2)C(=O)/C1=C/c1ccc(O)cc1,0,52*
SMILES,Pf apPOL inh,mHTT CaM bind
Cc1cccc(S(=O)(=O)N2CCCC(C)(C(=O)NCc3ccc(F)cc3)C2)c1 (stereo not given),1,37
O=c1oc2ccc(Cl)cc2nc1C=C(O)c1cccc([N+](=O)[O-])c1,0,6
CN(C)CCN(C)Cc1ccccc1F,2,2
C=CCOc1ccc(C(=O)Nc2ccccn2)cc1,-5,-7
O=C(NC(c1ccccc1)c1ccc2cccnc2c1O)c1ccccc1 (stereo not given),2,100*
O=C(CCS(=O)(=O)c1ccc(Br)s1)Nc1cccc(F)c1,-8,-11
O=C(c1ccccc1Br)N1CCN(c2ccc(-n3cccn3)nn2)CC1,-13,14
O=C(NCc1ccccn1)c1sc2ccccc2c1Cl,0,-3
COc1ccccc1C(=O)Nc1nc2n(n1)C(c1ccccc1)C=C(c1ccccc1)N2 (stereo not given),-3,68*
COc1cc(/C=C2\C(=O)ON=C2C)cc(Cl)c1OCc1ccc(F)cc1,7,74*
COC(=O)c1ccc(C(=O)OC)c(NC(=O)N2CC3CCCN3c3ccccc32)c1 (stereo not given),0,58*
CC1C(=O)N2CCCc3cc(NC(=O)C(=O)NCc4ccc5c(c4)OCO5)cc1c32 (stereo not given),4,25
Cc1ccnc(NS(=O)(=O)c2ccc(C(C)(C)C)cc2)c1,-2,100*
O=C(Nc1nc2c(s1)CCCC2)c1coc(NC(=O)c2cccs2)n1,-100,28
O=c1[nH]c2ccc(Br)cc2c(=O)n1C1CCCCC1,-3,52*
Nc1ccc(Nc2ccc([N+](=O)[O-])cc2S(=O)(=O)O)cc1,-3,52*
COc1cccc(C2C(=C(O)c3ccc(C)cc3)C(=O)C(=O)N2Cc2cccnc2)c1OC (stereo not given),2,5
CCc1ccc(CCNC(=O)O[C@@H]2C[C@H]3C[C@@H]2[C@H]2CCCCN2[C@H]3C)cc1,-14,14
CC1CCN(C(=O)c2ccc(OCC3CCN(C(=O)c4ccccc4)CC3)cc2)CC1,-2,6
Cc1ccnc(SCC(=O)N2CCc3ccccc3C2)n1,-43,-5
CCCn1cnc2ccc(-c3noc(Cc4cccs4)n3)cc21,-6,23
Clc1cc(Cl)cc(N/N=C/c2ccccn2)c1,.,i
COc1ccc(Cl)cc1C(=O)Oc1cc(C)[nH]c(=O)c1[N+](=O)[O-],-4,-5
C1CC2CN(C3C4CC5CC(C4)CC3C5)CCN2C1 (stereo not given),-3,-8
O=C(CS(=O)(=O)c1cn(Cc2ccccc2Cl)c2ccccc12)N1CCCCC1,-6,0
SMILES,Pf apPOL inh,mHTT CaM bind
C=C[C@H](CC(C)C)N(Cc1ccccc1)S(=O)(=O)N(Cc1ccccc1)[C@@H](C=C)CC(C)C,-3,-12
O=[N+]([O-])c1ccc2c(N=Nc3ccc4ccccc4c3O)c(O)cc(S(=O)(=O)O)c2c1,.,100*
Cc1ccnc(SCc2cc(=O)c(OC(=O)C(C)(C)Oc3ccc(Cl)cc3)co2)n1,2,99*
Oc1c(F)cccc1C=Nc1ccc2oc(-c3ccncc3)nc2c1,-4,12
COc1ccc(C2C=C(c3ccc(I)cc3)Nc3nnnn32)cc1 (stereo not given),-14,5
Cc1ccc(C2NC(C(=O)O)CS2)cc1[N+](=O)[O-] (stereo not given),-5,-3
CCn1cc(C2=CCN(C(=O)Nc3ccc4c(c3)OCCO4)CC2)c2cccnc21,-4,34
COCCN1C(=O)Cc2ccccc2C1C(=O)N1CCOCC1 (stereo not given),1,-9
O=C(Nc1cccc(-c2nc3ccccc3o2)c1)c1cccnc1Cl,74*,0
O=C(O)CCCc1nc2ccccc2[nH]1,-2,-6
O=C(C1CCCCC1)N1CCC(O)(c2ccccc2)C(N2CCCC2)C1 (stereo not given),-11,51*
Cc1ccc2nc(NC(=O)C3CC(=O)N(CCc4c[nH]c5ccc(C)cc45)C3)sc2c1 (stereo not given),0,88*
Cc1sc2ccn(C)c(=O)c2c1C(=O)N1CCCCC1,-3,-7
CCn1cc(CCNS(C)(=O)=O)c2cccnc21,0,-10
COc1ccc(N=C/C=C/c2ccccc2Cl)cc1Cl,-4,55*
CCCNC(=O)CC1CCN(C(=O)c2[nH]c(C)cc2C)CC1,-1,-3
COc1ccccc1C(NC(=O)C(C)C)c1cc(Cl)c2cccnc2c1O (stereo not given),-8,48
CCNc1cc(N2CCCC(CCC(=O)N3CCCC3)C2)ncn1 (stereo not given),-7,-8
CCOc1ccccc1C(=O)NC(Nc1cccc(C)n1)(C(F)(F)F)C(F)(F)F,-2,.
CCCC1c2cccn2CCN1C(=O)Nc1ccc(F)c(Cl)c1 (stereo not given),-2,83*
